Most compounds without a hit are left out; they make up all but 9.2% or so of the library.
KDM4E inh: qHTS Assay for Inhibitors of Human Jumonji Domain Containing 2E (JMJD2E); Lysine-specific demethylase 4E (Homo sapiens), B2RXH2; JMJD2E catalytic domain, FDH-coupled NADH fluorescence (FDH is formaldehyde dehydrogenase); Potency, µM (top dose mostly 57.1 µM), without a hit: top-dose activity change, negative = inhibition, hits mostly inhibitors; 230,000 tested, 1.6% active;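 note: 0% = wells with enzyme and -100% = buffer wells without enzyme; nearly all actives have a fitted effect of over 50% in size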
HPGD inh: qHTS Assay for Inhibitors of HPGD (15-Hydroxyprostaglandin Dehydrogenase); purified HPGD, NADH fluorescence kinetic, PGE2 substrate; 150,000 tested, 4.3% active; AID 894, 2007; Potency, µM, for the others: at the highest dose activity change, negative = inhibition, usual class: inhibitors; 15-hydroxyprostaglandin dehydrogenase [NAD(+)] (Homo sapiens), P15428; note: % is set by controls: 0 for no effect and ±100 for the full control effect
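20 nM HPGD preincubated 15 min at room temperature with compound in 50 mM Tris-HCl pH 8, 0.01% Tween 20. Started with 1 mM NAD+ and 30 uM prostaglandin E2; NADH fluorescence (360/450 nm) read 5 times over 30-s intervals, last minus first.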
ALDH1A1 block: qHTS Assay for Inhibitors of Aldehyde Dehydrogenase 1 (ALDH1A1) | Aldehyde dehydrogenase 1A1 (Homo sapiens), P00352 | Purified ALDH1A1, NADH fluorescence, propionaldehyde substrate | Potency, µM (series often up to 75.3 µM), for the others: at the top dose activity, negative = inhibition, actives largely listed as inhibitors | 220,000 tested, 7.3% active;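 note: plate controls were no enzyme wells and a reference inhibitor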
Target sequence (P00352 whole entry, looked up): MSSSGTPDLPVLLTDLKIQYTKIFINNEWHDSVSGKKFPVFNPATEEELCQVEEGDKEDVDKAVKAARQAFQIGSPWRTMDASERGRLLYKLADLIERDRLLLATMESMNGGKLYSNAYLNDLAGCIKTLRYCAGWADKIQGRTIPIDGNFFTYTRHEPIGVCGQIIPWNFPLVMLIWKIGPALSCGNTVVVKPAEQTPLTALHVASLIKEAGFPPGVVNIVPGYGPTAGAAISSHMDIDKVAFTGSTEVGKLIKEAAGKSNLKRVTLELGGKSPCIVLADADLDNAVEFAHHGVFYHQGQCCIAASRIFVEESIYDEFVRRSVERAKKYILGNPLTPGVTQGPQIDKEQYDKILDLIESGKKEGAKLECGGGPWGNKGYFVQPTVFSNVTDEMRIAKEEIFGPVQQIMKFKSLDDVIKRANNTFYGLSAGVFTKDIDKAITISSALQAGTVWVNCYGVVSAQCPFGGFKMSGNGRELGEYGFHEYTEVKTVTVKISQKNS
LMNA splice mod: qHTS Assay for Modulators of Lamin A Splicing | HeLa LMNA splicing GFP/RFP minigene ratio, 48 h | Potency, µM (titrated, usually from 46.1 µM), inactives show at the top dose ratio change, negative = inhibition, usual class: inhibitors | 200,000 tested, 0.01% active | AID 1487, 2009; active = well fitted inhibition curve with a large enough effect in the signal ratio, with a control signal flat, not every such curve was filed as active; inconclusive = small, poorly fitted or top-dose-only effect, or effect the other way, or a change in a side signal; the % refers to the signal ratio; note: % is set by controls: 0 for no effect and ±100 for the full control effect
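S3 HeLa stable clones carrying a lamin A-EGFP splicing minigene plus DsRed2 were seeded at 600 cells/well in Opti-MEM with 2% FBS, pin-dosed and incubated 48 h at 37°C. Acumen cytometry (488 nm) gave the GFP/RFP total-intensity ratio.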
HTT ATP protect: qHTS Multiplex Assay to Identify Dual Action Probes in a Cell Model of Huntington: Cytoprotection (ATP). PC12 HTT-Q103 induced, cytoprotection, ATP luminescence, 40 h. Potency, µM (doses to about 56.4 µM), without a hit: cytoprotection (ATP increase), actives largely listed as activators. 230,000 tested, 0.14% active; active = well fitted curve in the direction sought with a large enough effect; inconclusive = small, poorly fitted or top-dose-only effect, or another doubt; inactive = no such curve, though single readings can be large; an effect the other way counts as inactive or inconclusive; note: % of control where 0% means no effect; nearly all actives have a fitted effect of over 45% in size
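Compounds were screened for protection of PC12 cells against cell death after tebufenozide induction (100 nM final) of mutant Huntingtin exon 1 (Q103) fused to GFP.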
HttQ103 aggreg: qHTS Multiplex Assay to Identify Dual Action Probes in a Cell Model of Huntington: Aggregate Formation (GFP); PC12 HttQ103-GFP aggregates, Acumen cytometry, 40 h; Potency, µM (titrated, usually from 46.1 µM), for inactives: at the highest dose activity change, negative = inhibition, hits mostly inhibitors; 220,000 tested, 1.1% active; active = well fitted curve in the direction sought with a large enough effect; inconclusive = small, poorly fitted or top-dose-only effect, or another doubt; inactive = no such curve, though single readings can be large; an effect the other way counts as inactive or inconclusive; note: % is set by controls: 0 for no effect and ±100 for the full control effect; nearly all actives have a fitted effect of over 60% in size
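Read-out: GFP aggregate count by laser scanning cytometer (488 nm excitation, 500-530 nm emission, 1–25 µm objects >6 SD above background). Cells: PC12, inducible HTTex1-Q103-GFP, 100 nM tebufenozide; compounds titrated.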
* marks the source's active call; other numbers are inactive results; ? = inconclusive; / = not tested or not shown; [ ] = dose if it differs, or a comment. Unless noted, calls come from the whole dose curve; as a rule, active = well fitted inhibition curve with a large enough effect (not every such curve was filed as active); inconclusive = small, poorly fitted or top-dose-only effect, or another doubt; inactive = no such curve, though single readings can be large or run the other way. Potency is the fitted concentration of half-maximal effect.

SMILES	KDM4E inh	HPGD inh	ALDH1A1 block	LMNA splice mod	HTT ATP protect	HttQ103 aggreg
Cc1cc(-c2csc(NC(=O)c3ccccc3C(F)(F)F)n2)c(C)n1Cc1ccccc1	-25%	/	1%	-12%	3%[10 µM]	4%
C[C@H](N)c1nnc(SCc2ccc(Cl)cc2Cl)o1	0%	-7%	9%	2%	-11%	-2%
CCC(=O)/C=C1\Sc2ccc(OC)cc2N1CCO	-2%	-4%	8%	0%	-21%[0.074 µM]	-1%
O=C1C=C(Nc2ccccc2)c2ccccc2C1=O	-25%	/	2%	?	-186%	4.5µM*
CN(C)C=Nc1c(I)cc(I)c(CCC(=O)O)c1I	/	/	/	/	19%	31%
O=C(CSCC(=O)N1CCCCC1)Nc1nc(-c2ccc(Cl)s2)cs1	-8%	?	25µM*	-9%	-16%	-3%
CCCCNC(=O)CSc1nc2ccccc2n1S(=O)(=O)c1ccc(Br)cc1	-2%	2.5µM*	10%	6%	/	?
COc1ccc(O)c(C(=O)c2cnc3c(c2)c(=O)[nH]c(=O)n3C)c1	-10%	28µM*	-5%	-6%	17%[10 µM]	0%
CN(C(=O)c1ccc(OC2CCN(CCc3ccccc3)CC2)cc1)C1CCCCC1	-2%	/	-3%	-8%[46 µM]	-1%[10 µM]	1%[9.22 µM]
Cc1ccc(SCC(=O)NN=C2CCN(C)CC2)cc1	31%	/	?	/	-16%	12%
Cc1ccc2c(c1)N(CCC(=O)NCc1ccccn1)C(=O)CO2	-2%	-6%	22µM*	-2%	-12%[10 µM]	-6%
N#Cc1cccc(NC(=O)N2CC3(CCN(C(=O)c4cc(C(F)(F)F)cc(C(F)(F)F)c4)CC3)C2)c1	/	-5%	-1%	/	3%	/
O=C(CCNc1ccc(F)cc1)c1cccc([N+](=O)[O-])c1	3%	4%	0.22µM*	-19%	5%[10 µM]	-14%
C=CCS/C(N)=N\N=C\c1cc(Br)cc([N+](=O)[O-])c1O	-2%	/	7.1µM*	/	-4%[10 µM]	-7%[9.22 µM]
CCOc1ccc(Nc2ncnc3ccc([N+](=O)[O-])cc23)cc1	-1%	/	?	12%[46 µM]	9%[10 µM]	7.9µM*
CNC(=S)NCc1ccc2[nH]c3c(c2c1)CCCC3	8%	/	25µM*	/	-41%	8%[9.22 µM]
COc1ccc2c(c1)CCc1sc(NC(=O)c3ccco3)nc1-2	?	?	22µM*	-2%	-23%	-2%
CC(C)(Oc1ccc(-c2cccc3ccccc23)cc1)C(=O)O	/	-1%	5%[13.5 µM]	/	18%[10 µM]	/
Nc1nc2n(n1)C1(CCCCC1)C1=C(CCCC1)N2	-5%	-1%	?	-6%	20%	17%
CC(=O)N1CC=CC1(CC(C)C)C(=O)O (configuration not stated)	1%	-4%	5%	/	4%	/
COc1ccc(NS(=O)(=O)c2ccc(NC(=O)c3ccc(N(C)S(C)(=O)=O)cc3)cc2)c(OC)c1	-8%	0%	-2%	?	/	4%
Cc1ccc(C)c(S(=O)(=O)Nc2ccc(O)c(Sc3ncn[nH]3)c2)c1	-11%	/	/	/	12%[10 µM]	34%[9.22 µM]
S=C(Nc1ccc2nccnc2c1)N1CCCC1	?	/	-4%	/	4%[10 µM]	-20%[9.22 µM]
CN(Cc1cccc2cnccc12)C(=O)CCc1nnc(CCc2ccccc2)o1	-22%	/	28µM*	11%[46 µM]	-7%[10 µM]	-13%[9.22 µM]
CS(=O)(=O)c1nc(-c2ccccc2)cc(C(F)(F)F)n1	-26%	?	9%	?	?	4.5µM*
SMILES	KDM4E inh	HPGD inh	ALDH1A1 block	LMNA splice mod	HTT ATP protect	HttQ103 aggreg
CCCC(=O)NC1=C(C#N)C2(CCCC2)Cc2ccccc21	3%	-11%	-5%	15%	10%[0.074 µM]	-8%
COC(=O)c1cccc(C23CC4(C2)[C@H](CN(CC2CCCCC2)[C@@H]4c2ccccc2)C3c2ccc(C(F)(F)F)cc2)c1 (some centres not stated)	-26%	-9%	3%	/	-15%	/
O=C1NC(c2ccc(Br)cc2)Nc2sc3c(c21)CCC3 (configuration not stated)	-23%	-30%	?	1%	-4%	11%
COc1ccccc1-c1cncnc1NCCN1CCOCC1	-4%	-12%	-5%	?	2%	/
CC1CCCC(C)N1C(=O)Cc1ccccc1 (configuration not stated)	0%	20µM*	?	0%	-1%	2%
O=C(NCc1ccccc1)c1ccc2c(=O)n(CC3CCCO3)c(=S)[nH]c2c1 (configuration not stated)	3%	-5%	2.8µM*	19%	-31%	-14%
COc1cc(/C=C2\SC(=S)N(Nc3ccccc3)C2=O)ccc1O	8%	-13%	10µM*	-7%	-21%[10 µM]	?
N#Cc1c(Cl)c(Cl)c2nnc(-c3ccc(Br)cc3)n2c1Cl	-12%	13µM*	?	11%	-9%	4%
N#Cc1cccc(NC(=O)N2CCCC3(CCN(C(=O)c4cc(C(F)(F)F)cc(C(F)(F)F)c4)CC3)C2)c1	/	-9%	0%	/	-9%	/
Cc1cc(/C=C2\SC(=S)N(Cc3ccco3)C2=O)c(C)n1-c1ccccc1	-25%	?	0.089µM*	?	/	12%
Cc1ccccc1CNC(=O)c1cnc2sc(N3CCOCC3)nn2c1=O	/	/	/	-6%[46 µM]	/	/
COc1cccc(Cn2c(Oc3ccccc3)nc3c2c(=O)n(C)c(=O)n3C)c1	7%	-22%	0.25µM*	-8%	-3%[10 µM]	-28%
COc1ccc(Cl)cc1NC(=S)NCc1ccco1	2%	13µM*	4%	-6%	-12%	-7%
O=C(CCNC(=O)c1ccccc1Cl)Nc1ccc(Cl)c(C(F)(F)F)c1	1%	22µM*	6%	-3%	0%[10 µM]	2%
Nc1nc(-c2cc(-c3cccc4ccccc34)nc(N)n2)cc(-c2cccc3ccccc23)n1	/	-5%	-8%[13.5 µM]	/	-5%[10 µM]	/
